# Source: PubChem
# A selection: hits, their analogues and other compounds. The true share with any hit is near 5.7%.
# hcDAF12 agonist: activators of H. contortus DAF-12 nuclear receptor; HEK293 hcDAF-12 lit1-tk-luc reporter, luminescence; 0% DMSO, 100% Δ7-dafachronic acid; activation, % at 6.8 µM; hit rate 1.4% among 370,000;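 active = activation above the mean of all tested compounds plus 3 SD, cut at about 5.5% in these data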;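 note: 100% = response to 3 µM Δ7-dafachronic acid high control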
# DAX1 inh-1: DAX1 (NR0B1) inhibition, primary screen; HEK293T StAR-luciferase reporter, SF-1/DAX-1 repression relief; inhibition, % at 6.8 µM; hit rate 1.1% among 370,000; AID 652010;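 active = inhibition above the mean over all tested compounds plus 3 SD, cut at about 3.6% in these data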;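 note: 0% = DAX-1 cells with DMSO and 100% = cells lacking DAX-1 with DMSO; higher inhibition means more luminescence from relief of DAX-1 repression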
# ssDAF12 agonist: activates DAF-12 receptor from parasite S. stercoralis | HEK293 ssDAF-12/GRIP1 lit1-tk-luc reporter, luminescence; % of 3 µM dafachronic acid response | hit rate 1% among 370,000 | activation, % at 6.8 µM;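 active = activation above the mean over all tested compounds plus 3 SD, cut at about 0.9% in these data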;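 note: 0% = DMSO-only wells and 100% = 3 µM delta7-dafachronic acid wells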
# DAX1 inh-2: NR0B1 (DAX1) inhibition. P51843. HEK293 Gal4-DAX1 luciferase reporter, luminescence. inhibition, % at 6.75 µM. hit rate 0.99% among 340,000;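 active = inhibition above the mean over all tested compounds plus 3 SD, cut at about 4.2% in these data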;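 note: 0% = DAX1-transfected cells with DMSO and 100% = empty-vector control cells with DMSO; inhibition shows as a rise in luminescence from relieved DAX1 repression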
# AHR act: activates the human aryl hydrocarbon receptor. hit rate 2.5% among 320,000. AHR-responsive luciferase reporter cells, luminescence. activation, % at 5 µM. P35869; in the data active = activation above about 47%;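 note: 0% = vehicle wells and 100% = reference agonist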
# Target sequence (P35869 whole entry, looked up): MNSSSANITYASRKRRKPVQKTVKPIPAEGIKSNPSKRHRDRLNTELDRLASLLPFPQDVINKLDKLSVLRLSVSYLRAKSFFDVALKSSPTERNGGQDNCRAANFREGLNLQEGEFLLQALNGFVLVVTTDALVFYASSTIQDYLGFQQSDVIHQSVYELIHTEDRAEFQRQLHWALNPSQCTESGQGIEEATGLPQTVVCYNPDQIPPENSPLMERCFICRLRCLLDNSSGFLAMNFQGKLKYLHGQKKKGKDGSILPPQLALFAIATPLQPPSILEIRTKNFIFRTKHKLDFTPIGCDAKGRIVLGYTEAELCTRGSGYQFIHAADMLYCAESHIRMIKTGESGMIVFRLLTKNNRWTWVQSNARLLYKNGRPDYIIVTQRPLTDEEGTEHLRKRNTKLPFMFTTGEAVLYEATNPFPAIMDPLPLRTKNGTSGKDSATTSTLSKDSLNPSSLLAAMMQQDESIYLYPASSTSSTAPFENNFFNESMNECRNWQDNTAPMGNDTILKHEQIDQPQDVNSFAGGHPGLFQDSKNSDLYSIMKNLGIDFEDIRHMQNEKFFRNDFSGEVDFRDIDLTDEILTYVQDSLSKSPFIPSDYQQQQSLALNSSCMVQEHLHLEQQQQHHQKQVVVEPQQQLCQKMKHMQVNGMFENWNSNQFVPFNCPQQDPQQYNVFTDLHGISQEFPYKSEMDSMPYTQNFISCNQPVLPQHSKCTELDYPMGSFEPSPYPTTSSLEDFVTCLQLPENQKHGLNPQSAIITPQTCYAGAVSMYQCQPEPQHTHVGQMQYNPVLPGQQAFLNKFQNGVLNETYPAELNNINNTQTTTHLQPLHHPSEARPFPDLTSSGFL
# hgDAF-12 ag: hgDAF-12 agonism, primary luciferase screen; HEK293 GAL4-hgDAF12 UAS-luciferase reporter, agonist luminescence; normalized to butyrate control; activation, % at 6.8 µM; hit rate 1.8% among 370,000; AID 687014;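 active = activation above a cutoff set at the mean of all screened compounds plus 3 SD, cut at about 10% in these data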;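 note: 0% = DMSO wells and 100% = sodium butyrate wells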
# The depositor's hits bear a star; . = no result given.
SMILES,hcDAF12 agonist,DAX1 inh-1,ssDAF12 agonist,DAX1 inh-2,AHR act,hgDAF-12 ag
Cc1ccc(NC(=O)c2cnccn2)cc1,4.1,2.6,-1.1,3.5,-3.0,7.0
Cn1c2ccccc2n2c(=O)cc(-c3ccccc3)c(C#N)c12,0.1,-0.1,-1.0,5.4*,-4.2,4.2
COc1ccc(Cl)cc1C(=O)NNC(=O)c1cccc(S(=O)(=O)N(C)C)c1,1.9,-0.3,-0.5,0.7,25.3,-1.6
C=CCN1C(=O)C(C)(C)Nc2ccccc21,-0.9,-0.3,-1.6,1.9,-0.4,-1.0
Cc1ccc(C=C2C(=O)c3ccccc3C2=O)o1,6.3*,0.2,-1.3,0.8,33.3,5.2
CC1=C(C(=O)OC2CCCC2)C(c2coc3ccc(C)cc3c2=O)C2=C(CCCC2=O)N1 (configuration not stated),3.2,0.2,-0.2,2.7,15.6,-1.7
COc1ccc(C)cc1Nc1nc(C)nc2sc(C)cc12,0.2,-1.3,-1.3,1.6,15.0,2.8
CCc1cc2c(=O)c(-c3cnn(-c4ccccc4)c3)c(C)oc2cc1OCC(=O)Nc1ccc(F)c(F)c1,0.7,0.4,1.9*,0.2,-3.2,1.2
COc1cccc(COc2ccc3ccc(=O)oc3c2)c1,0.2,0.5,1.0*,2.5,2.0,9.6
Cc1ccc(C(=O)NC2CCSC2=O)cc1 (configuration not stated),-0.3,0.3,-1.4,-0.6,1.7,1.4
COC(=O)[C@]12C[C@H](CC(=O)NCCCCc3ccccc3)C(=O)N(Cc3cccc4ccccc34)C1=C[C@H](C(C)C)O[C@@H]2C1CC1,-0.6,-1.2,1.3*,.,.,-2.5
CCCCCCn1c(O)c(/C=C2\C=NN=C2c2ccccc2)sc1=S,2.5,0.9,-0.3,1.4,16.2,-0.2
COc1ccc(OCc2cc(C(=O)N3CCN(CC4CC4)CC3)no2)c(Cl)c1,0.8,3.6*,-1.0,1.6,6.4,7.8
CCOC(=O)/C(C#N)=C\c1cn(C)c2ccccc12,-1.0,0.5,-1.1,-0.2,-0.3,-1.9
Cc1ccc(NC(=O)c2ccccc2Cl)c(Cl)c1,0.6,0.9,-0.4,0.9,15.9,10.7*
COc1ccc(/C=N/NC(=O)c2c(C)nnn2-c2nonc2N)cc1OC,0.0,-0.2,-1.4,5.8*,-5.6,0.2
O=C(CCS(=O)(=O)c1ccc(Br)cc1)Nc1cc(F)ccc1F,-1.4,-0.2,-0.5,-1.0,1.8,2.7
O=S(=O)(Nc1ccc(N2CCOCC2)cc1)c1ccc(F)cc1F,1.2,1.9,-1.1,-0.3,1.2,-1.9
Brc1cccc(-c2nc(-c3ccncc3)no2)c1,-1.2,-0.1,-1.1,1.6,52.5*,4.1
CC[C@H]1c2[nH]c3ccccc3c2C[C@H]2C(=O)N(c3ccc(F)cc3)C(=O)N21,-1.8,-1.1,-1.1,0.1,-1.9,1.6
Cc1ccc(NC(=O)c2cc(N(C)C)ccc2[P+](=O)O)cc1,5.7*,3.7*,-0.5,1.2,2.5,11.0*
O=C(O)CCn1c(=S)oc2ccccc21,-0.2,1.4,-0.7,0.6,-2.0,1.1
COc1ccc2sc(-c3ccccc3OC)c(C#CCCO)c2c1,-0.5,0.1,-0.1,-0.8,74.4*,-0.9
CCOC(=O)COC(=O)c1ccc(O)cc1,1.9,0.1,-1.3,-0.2,-1.7,-0.3
O=C(NCc1ccccc1)C(c1ccncc1)n1c(=O)c(-c2cc3ccccc3[nH]2)nc2ccccc21 (configuration not stated),5.7*,3.1,2.7*,.,.,8.7
SMILES,hcDAF12 agonist,DAX1 inh-1,ssDAF12 agonist,DAX1 inh-2,AHR act,hgDAF-12 ag
COc1ccc(C(=O)Nc2c(O)ccc3ccccc23)cc1OC,2.0,-0.4,-0.9,0.3,53.1*,-1.1
Cc1nc2ccc(NC(=O)c3sccc3C)cc2s1,-0.1,2.0,-0.7,1.3,-3.4,12.1*
COc1cc(NC(=O)COC(=O)CC(C)(C)C)c(C)cc1[N+](=O)[O-],0.8,-0.7,-1.0,0.5,43.5,0.9
CCOC(=O)[C@H]1[C@H]2COc3ccc(OC)cc3[C@@H]2N2C(=O)CN(CCc3c[nH]c4ccccc34)C(=O)[C@@]12C,4.9,0.3,1.0*,0.5,16.8,-1.3
CC(C)NC(=O)CNc1ccc(C(F)(F)F)cc1[N+](=O)[O-],0.4,0.1,-0.9,1.1,52.4*,0.0
COc1ccc(OCc2nnc(SCC(N)=O)n2N)cc1,-0.8,0.8,-0.9,-1.2,-0.1,1.9
CC(=O)Nc1ccc(S(=O)(=O)Oc2cccc(N3C(=O)C4CCCCC4C3=O)c2)cc1 (configuration not stated),-1.8,-0.2,-1.4,2.2,0.3,-2.2
Cc1ccccc1/C=N/Nc1ccnc2cc(Cl)ccc12,-1.4,-0.4,-1.4,-0.7,1.6,-1.4
O=C(COC(=O)c1c(F)cccc1Cl)NC1CCCC1,0.8,0.7,0.1,1.2,-1.1,6.8
Oc1ccc(C2CNCc3sccc32)cc1O (configuration not stated),-2.2,-0.2,1.0*,-0.5,-1.2,0.2
Cc1c(/C=N/NC(=O)c2ccc3c(c2)OCO3)cnn1C,0.3,-0.2,-0.1,0.5,-0.3,3.5
CC(=O)NCCCNc1ccc([N+](=O)[O-])cc1,6.1*,-0.7,-1.0,-0.1,-3.0,5.4
CCc1noc(C)c1C(=O)Nc1nc2c(C)cc(C)cc2s1,-3.1,-2.2,-1.6,-0.5,-9.2,-2.6
C=CCNC(=O)C1(S(=O)(=O)c2ccccc2)CC=CC1,-0.3,0.8,-0.8,5.2*,0.4,0.6
O=C(NN=C1C2CC3CC(C2)CC1C3)c1ccccc1O,0.4,1.6,-1.4,0.0,6.4,0.1
O=C(c1ccc(F)cc1)n1ccc2ccc(-c3ccc4ccn(Cc5ccccc5)c4c3)cc21,-0.4,-0.5,-1.1,.,.,-0.7
COc1ccc(/C(C)=N/NC(=O)OC(C)(C)C)cc1[N+](=O)[O-],0.1,-0.2,-0.5,1.5,5.6,5.3
CC1(C)COC(/C=C/c2ccc([N+](=O)[O-])cc2)=N1,-1.6,-1.2,-0.8,-1.5,50.5*,-1.2
COc1ccccc1C(C#N)N1N=C(C)CC1c1ccccc1 (configuration not stated),-0.9,0.2,-1.3,0.9,0.2,-0.9
CCOc1ccc(OCc2cccc(C(=O)N3CCCC3)c2)cc1,2.5,4.2*,-0.7,-2.8,-3.2,10.1
O=C(Cc1cccs1)N/N=C/C(Cl)=C/c1ccccc1,3.2,1.7,-0.7,1.1,8.1,11.5*
Cc1nc(NC(=O)c2cnccn2)ccc1Br,2.7,0.5,0.2,4.2*,.,10.6*
CC(=O)N1CCN(c2ccccc2NC(=O)c2ccc(C#N)cc2F)CC1,2.3,-0.6,-1.1,-1.0,71.4*,1.2
